Common to all, as to test: DAPPL (digital affinity profiling via proximity ligation, sequencing); 10 mM Tris-HCl pH 7.5, 50 mM NaCl, 1 mM DTT, 4% glycerol, room temperature, 30 min; GST-TFs on glutathione beads, 16-mer random dsDNA library, 0.1% formaldehyde crosslink after washing; high values mean tight binding
One assay has as its target T1, FLI1 (Homo sapiens, UniProt Q01543 1-452).
T1 sequence: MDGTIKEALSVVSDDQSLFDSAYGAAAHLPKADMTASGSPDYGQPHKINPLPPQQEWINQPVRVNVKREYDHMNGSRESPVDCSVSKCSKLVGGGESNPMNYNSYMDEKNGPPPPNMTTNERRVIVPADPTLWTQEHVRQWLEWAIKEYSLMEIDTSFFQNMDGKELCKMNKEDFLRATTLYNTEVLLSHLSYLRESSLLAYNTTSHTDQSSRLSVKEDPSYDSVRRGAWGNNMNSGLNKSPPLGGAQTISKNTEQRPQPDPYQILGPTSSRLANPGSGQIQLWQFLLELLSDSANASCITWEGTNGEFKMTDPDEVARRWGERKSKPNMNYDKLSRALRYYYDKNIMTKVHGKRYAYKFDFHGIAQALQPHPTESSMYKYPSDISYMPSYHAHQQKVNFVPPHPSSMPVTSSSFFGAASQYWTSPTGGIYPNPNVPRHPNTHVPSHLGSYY
To be noted: protein: recombinant; tags: N-terminal GST; dsDNA, one strand shown. A digest of the protocol:
(§1)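 A tag-only sample was pooled with DNA-barcoded human transcription factors that had been expressed in yeast as GST fusions and captured on glutathione beads. The pools were incubated for 30 min at room temperature with 200 nmole of a random double-stranded 16-mer DNA library in Tris/NaCl/DTT/glycerol buffer, then washed, crosslinked with 0.1% formaldehyde, proximity-ligated (BsaI/T4 ligase, 1 h, 37 °C), PCR-amplified and sequenced on an Illumina NextSeq500. Binding signal is each hexamer's read frequency for a factor divided by its frequency for the tag-only sample.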

In the next assay the target is T2, ELK1 (Homo sapiens, UniProt P19419 1-428).
T2 sequence: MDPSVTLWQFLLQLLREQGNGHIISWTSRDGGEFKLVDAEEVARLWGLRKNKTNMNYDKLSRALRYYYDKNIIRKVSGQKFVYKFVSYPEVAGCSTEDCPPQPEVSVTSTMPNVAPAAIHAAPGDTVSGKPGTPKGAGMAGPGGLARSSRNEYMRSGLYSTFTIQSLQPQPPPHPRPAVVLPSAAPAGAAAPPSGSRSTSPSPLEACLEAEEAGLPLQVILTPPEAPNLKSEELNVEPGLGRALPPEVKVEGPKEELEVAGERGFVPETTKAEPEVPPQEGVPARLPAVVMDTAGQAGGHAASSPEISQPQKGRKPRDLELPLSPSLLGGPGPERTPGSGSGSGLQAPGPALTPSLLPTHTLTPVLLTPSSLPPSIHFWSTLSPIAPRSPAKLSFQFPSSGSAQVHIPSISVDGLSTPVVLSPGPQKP
The conditions noted are these: protein: recombinant; tags: N-terminal GST; dsDNA, one strand shown. The gist of the method:
as §1

The target of a further assay is T3, GABPA (Homo sapiens, UniProt Q06546 1-454).
T3 sequence: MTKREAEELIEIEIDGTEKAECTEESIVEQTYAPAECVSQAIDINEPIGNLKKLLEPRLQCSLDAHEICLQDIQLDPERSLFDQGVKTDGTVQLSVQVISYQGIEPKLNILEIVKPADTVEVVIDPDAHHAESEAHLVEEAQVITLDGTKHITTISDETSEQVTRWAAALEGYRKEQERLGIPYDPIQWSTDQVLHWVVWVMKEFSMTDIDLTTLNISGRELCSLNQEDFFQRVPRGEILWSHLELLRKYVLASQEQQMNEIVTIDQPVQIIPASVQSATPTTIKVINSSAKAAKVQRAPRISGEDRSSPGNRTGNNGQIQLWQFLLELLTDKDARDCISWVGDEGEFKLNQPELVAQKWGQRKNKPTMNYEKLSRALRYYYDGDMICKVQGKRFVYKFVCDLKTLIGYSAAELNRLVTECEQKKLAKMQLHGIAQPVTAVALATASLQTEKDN
The conditions noted are these: protein: recombinant; tags: N-terminal GST; dsDNA, one strand shown. A digest of the protocol:
as §1

In another assay the target is T4, ERG (Homo sapiens, UniProt P11308 1-479).
T4 sequence: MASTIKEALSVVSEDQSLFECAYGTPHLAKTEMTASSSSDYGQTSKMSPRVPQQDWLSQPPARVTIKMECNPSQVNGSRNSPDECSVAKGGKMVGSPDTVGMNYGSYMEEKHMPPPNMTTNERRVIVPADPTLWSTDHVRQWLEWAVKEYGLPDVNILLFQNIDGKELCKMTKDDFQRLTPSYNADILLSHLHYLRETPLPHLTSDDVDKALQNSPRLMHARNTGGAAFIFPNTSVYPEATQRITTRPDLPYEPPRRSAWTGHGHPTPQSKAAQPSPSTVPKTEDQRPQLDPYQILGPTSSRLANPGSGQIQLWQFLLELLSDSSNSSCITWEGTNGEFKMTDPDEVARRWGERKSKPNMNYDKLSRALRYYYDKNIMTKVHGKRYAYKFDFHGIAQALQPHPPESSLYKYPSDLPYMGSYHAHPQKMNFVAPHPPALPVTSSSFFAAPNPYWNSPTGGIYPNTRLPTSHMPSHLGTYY
To be noted: protein: recombinant; tags: N-terminal GST; dsDNA, one strand shown. The gist of the method:
as §1

Another assay addresses ELF1 (Homo sapiens, UniProt P32519 1-619). The conditions noted are these: protein: recombinant; tags: N-terminal GST; dsDNA, one strand shown. The gist of the method:
as §1

For the next assay, the target named is T5, EHF (Homo sapiens, UniProt Q9NZC4 1-300).
T5 sequence: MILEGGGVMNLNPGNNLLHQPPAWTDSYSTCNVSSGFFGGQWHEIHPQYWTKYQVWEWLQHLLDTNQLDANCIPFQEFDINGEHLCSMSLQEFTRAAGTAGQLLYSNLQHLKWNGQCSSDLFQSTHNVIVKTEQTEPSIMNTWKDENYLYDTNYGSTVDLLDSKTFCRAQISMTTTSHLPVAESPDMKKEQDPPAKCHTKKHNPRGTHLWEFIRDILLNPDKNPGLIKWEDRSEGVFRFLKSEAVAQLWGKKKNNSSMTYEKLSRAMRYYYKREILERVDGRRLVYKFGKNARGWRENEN
To be noted: protein: recombinant; tags: N-terminal GST; dsDNA, one strand shown. The gist of the method:
as §1

Another assay concerns the target SPI1 (Homo sapiens, UniProt P17947 1-270). The conditions noted are these: protein: recombinant; tags: N-terminal GST; dsDNA, one strand shown. A digest of the protocol: as §1
A further assay addresses SPIB (Homo sapiens, UniProt Q01892 1-262). The conditions noted are these: protein: recombinant; tags: N-terminal GST; dsDNA, one strand shown. A digest of the protocol: as §1
A further assay has as its target T6, ELK3 (Homo sapiens, UniProt P41970 1-407).
T6 sequence: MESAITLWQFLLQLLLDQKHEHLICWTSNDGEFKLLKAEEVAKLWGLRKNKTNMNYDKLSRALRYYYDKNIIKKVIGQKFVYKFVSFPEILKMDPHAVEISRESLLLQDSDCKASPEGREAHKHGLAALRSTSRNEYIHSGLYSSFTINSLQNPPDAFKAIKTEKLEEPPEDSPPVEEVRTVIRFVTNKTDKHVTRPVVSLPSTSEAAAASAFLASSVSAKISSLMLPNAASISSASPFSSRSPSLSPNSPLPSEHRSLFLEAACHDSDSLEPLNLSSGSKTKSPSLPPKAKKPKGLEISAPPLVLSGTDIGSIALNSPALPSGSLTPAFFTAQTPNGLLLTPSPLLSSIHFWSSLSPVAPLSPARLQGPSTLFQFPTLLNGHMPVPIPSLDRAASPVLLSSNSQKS
The conditions noted are these: protein: recombinant; tags: N-terminal GST; dsDNA, one strand shown. A digest of the protocol:
as §1

The next assay addresses T7, FEV (Homo sapiens, UniProt Q99581 1-238).
T7 sequence: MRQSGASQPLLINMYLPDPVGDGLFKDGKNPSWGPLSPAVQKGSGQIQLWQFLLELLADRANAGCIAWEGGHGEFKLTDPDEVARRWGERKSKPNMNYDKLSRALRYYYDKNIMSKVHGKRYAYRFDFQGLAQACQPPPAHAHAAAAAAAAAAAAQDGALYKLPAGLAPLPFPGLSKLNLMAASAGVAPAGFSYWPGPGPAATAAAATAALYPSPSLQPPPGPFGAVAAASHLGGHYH
To be noted: protein: recombinant; tags: N-terminal GST; dsDNA, one strand shown. The gist of the method: as §1

A further assay has as its target ETV5 (Homo sapiens, UniProt P41161 1-510). The conditions noted are these: protein: recombinant; tags: N-terminal GST; dsDNA, one strand shown. A digest of the protocol: as §1
In a further assay the target is HSF1 (Homo sapiens, UniProt Q00613 1-529). To be noted: protein: recombinant; tags: N-terminal GST; chain copies: 3; dsDNA, one strand shown. The gist of the method:
as §1

In another assay the target is T8, SPIC (Homo sapiens, UniProt Q8N5J4 1-248).
T8 sequence: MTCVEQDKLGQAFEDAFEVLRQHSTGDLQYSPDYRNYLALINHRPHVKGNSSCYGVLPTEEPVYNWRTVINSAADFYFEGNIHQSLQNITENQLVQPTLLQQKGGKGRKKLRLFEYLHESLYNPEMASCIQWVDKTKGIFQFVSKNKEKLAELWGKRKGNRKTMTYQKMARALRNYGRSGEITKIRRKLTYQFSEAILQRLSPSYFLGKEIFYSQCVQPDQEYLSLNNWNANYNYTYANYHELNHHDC
To be noted: protein: recombinant; tags: N-terminal GST; dsDNA, one strand shown. A digest of the protocol: as §1

The target in another assay is ELF4 (Homo sapiens, UniProt Q99607 1-663). To be noted: protein: recombinant; tags: N-terminal GST; dsDNA, one strand shown. A digest of the protocol: as §1
Another assay addresses T9, ELK4 (Homo sapiens, UniProt P28324-2 1-405).
T9 sequence: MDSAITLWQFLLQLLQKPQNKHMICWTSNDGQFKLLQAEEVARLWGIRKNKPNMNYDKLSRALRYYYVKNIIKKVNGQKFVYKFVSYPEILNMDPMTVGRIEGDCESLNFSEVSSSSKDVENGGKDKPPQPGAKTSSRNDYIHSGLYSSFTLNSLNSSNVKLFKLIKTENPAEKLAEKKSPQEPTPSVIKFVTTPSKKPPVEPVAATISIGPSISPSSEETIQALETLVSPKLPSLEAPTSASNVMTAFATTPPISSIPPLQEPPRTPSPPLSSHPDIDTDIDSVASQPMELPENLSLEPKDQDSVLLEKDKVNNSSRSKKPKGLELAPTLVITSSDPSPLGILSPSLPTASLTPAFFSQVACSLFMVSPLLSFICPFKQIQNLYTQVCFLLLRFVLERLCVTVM
The conditions noted are these: protein: recombinant; tags: N-terminal GST; dsDNA, one strand shown. The gist of the method:
as §1

For another assay, the target named is T10, ETV2 (Homo sapiens, UniProt O00321 1-342).
T10 sequence: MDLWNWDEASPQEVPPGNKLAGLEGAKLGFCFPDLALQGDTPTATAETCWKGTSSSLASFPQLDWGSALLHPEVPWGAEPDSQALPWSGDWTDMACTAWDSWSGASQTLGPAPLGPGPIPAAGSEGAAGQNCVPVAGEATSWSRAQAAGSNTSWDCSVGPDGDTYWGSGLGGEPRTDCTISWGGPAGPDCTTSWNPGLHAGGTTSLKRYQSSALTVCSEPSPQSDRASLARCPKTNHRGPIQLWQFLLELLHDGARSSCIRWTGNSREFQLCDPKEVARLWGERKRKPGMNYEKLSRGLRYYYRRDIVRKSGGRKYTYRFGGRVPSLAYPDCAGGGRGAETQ
The conditions noted are these: protein: recombinant; tags: N-terminal GST; dsDNA, one strand shown. The gist of the method: as §1

In the next assay the target is T11, ELF3 (Homo sapiens, UniProt P78545 1-371).
T11 sequence: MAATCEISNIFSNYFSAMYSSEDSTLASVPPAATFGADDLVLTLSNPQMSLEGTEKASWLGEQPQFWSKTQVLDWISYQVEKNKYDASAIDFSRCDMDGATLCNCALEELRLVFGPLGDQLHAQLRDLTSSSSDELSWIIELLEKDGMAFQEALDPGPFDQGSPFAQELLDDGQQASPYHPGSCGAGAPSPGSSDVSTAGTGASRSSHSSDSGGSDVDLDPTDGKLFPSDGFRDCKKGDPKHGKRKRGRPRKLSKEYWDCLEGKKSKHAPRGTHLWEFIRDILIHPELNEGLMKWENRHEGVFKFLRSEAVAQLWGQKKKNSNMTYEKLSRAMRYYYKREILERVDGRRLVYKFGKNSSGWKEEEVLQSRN
The conditions noted are these: protein: recombinant; tags: N-terminal GST; dsDNA, one strand shown. The gist of the method: as §1

The next assay has as its target CRX (Homo sapiens, UniProt O43186 1-299). To be noted: protein: recombinant; tags: N-terminal GST; dsDNA, one strand shown. The gist of the method: as §1
Another assay addresses ETV1 (Homo sapiens, UniProt P50549 1-477). To be noted: protein: recombinant; tags: N-terminal GST; dsDNA, one strand shown. The gist of the method:
as §1

Chain of HSF1 (Q00613 whole entry): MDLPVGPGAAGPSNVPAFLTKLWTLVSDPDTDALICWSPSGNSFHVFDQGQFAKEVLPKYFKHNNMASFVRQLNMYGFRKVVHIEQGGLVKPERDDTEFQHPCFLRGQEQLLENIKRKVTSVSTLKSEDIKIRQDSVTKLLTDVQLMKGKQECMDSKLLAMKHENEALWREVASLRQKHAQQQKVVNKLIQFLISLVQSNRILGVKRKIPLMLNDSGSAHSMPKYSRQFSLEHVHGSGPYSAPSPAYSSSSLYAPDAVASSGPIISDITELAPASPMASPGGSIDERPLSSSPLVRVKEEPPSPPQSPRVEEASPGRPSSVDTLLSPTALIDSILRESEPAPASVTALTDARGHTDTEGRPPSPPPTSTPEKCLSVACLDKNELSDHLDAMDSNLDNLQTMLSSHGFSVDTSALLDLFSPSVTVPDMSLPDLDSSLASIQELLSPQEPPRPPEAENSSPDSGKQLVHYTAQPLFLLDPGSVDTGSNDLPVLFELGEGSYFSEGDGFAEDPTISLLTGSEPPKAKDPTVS
Chain of CRX (O43186 whole entry): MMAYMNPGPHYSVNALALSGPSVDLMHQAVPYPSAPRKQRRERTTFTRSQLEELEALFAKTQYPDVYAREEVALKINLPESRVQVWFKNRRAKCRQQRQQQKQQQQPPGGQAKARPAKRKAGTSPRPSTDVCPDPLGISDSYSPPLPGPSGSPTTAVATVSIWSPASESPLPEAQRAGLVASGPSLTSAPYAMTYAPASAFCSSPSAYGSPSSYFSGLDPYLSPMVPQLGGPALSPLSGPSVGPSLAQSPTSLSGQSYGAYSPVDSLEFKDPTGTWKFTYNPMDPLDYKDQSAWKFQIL
Chain of SPIB (Q01892 whole entry): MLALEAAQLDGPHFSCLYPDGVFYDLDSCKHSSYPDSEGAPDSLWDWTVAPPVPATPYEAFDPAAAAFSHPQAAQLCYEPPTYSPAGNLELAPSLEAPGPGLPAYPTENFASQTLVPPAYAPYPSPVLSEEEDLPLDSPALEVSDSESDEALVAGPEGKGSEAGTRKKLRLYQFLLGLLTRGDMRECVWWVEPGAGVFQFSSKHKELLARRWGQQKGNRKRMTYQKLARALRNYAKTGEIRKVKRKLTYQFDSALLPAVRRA
Chain of ETV1 (P50549 whole entry): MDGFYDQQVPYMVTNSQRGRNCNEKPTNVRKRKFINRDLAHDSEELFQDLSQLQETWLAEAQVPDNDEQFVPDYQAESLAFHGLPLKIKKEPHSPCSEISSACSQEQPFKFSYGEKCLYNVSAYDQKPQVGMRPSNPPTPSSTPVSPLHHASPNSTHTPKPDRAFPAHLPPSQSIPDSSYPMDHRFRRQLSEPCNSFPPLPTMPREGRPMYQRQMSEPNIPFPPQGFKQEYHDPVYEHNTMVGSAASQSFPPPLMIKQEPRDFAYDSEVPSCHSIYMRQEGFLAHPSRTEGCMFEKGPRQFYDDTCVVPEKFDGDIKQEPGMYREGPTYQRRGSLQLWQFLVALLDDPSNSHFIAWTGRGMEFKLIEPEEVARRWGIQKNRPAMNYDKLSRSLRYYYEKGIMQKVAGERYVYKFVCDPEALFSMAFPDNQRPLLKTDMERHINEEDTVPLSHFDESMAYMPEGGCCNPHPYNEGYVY
Chain of ETV5 (P41161 whole entry): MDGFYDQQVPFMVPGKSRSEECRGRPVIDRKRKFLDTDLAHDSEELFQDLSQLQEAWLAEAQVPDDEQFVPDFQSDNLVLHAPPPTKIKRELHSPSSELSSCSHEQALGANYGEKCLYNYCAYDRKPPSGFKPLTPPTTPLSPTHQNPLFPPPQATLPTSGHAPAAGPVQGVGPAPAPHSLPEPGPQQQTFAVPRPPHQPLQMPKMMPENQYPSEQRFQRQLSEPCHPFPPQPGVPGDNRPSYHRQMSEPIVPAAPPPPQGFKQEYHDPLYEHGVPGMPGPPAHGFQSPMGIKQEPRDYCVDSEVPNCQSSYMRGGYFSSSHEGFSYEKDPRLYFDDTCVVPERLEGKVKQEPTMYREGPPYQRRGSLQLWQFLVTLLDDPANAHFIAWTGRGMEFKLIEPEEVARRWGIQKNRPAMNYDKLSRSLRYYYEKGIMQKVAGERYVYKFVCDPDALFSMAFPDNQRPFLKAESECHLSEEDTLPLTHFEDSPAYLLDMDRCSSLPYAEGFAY
Chain of ELF1 (P32519 whole entry): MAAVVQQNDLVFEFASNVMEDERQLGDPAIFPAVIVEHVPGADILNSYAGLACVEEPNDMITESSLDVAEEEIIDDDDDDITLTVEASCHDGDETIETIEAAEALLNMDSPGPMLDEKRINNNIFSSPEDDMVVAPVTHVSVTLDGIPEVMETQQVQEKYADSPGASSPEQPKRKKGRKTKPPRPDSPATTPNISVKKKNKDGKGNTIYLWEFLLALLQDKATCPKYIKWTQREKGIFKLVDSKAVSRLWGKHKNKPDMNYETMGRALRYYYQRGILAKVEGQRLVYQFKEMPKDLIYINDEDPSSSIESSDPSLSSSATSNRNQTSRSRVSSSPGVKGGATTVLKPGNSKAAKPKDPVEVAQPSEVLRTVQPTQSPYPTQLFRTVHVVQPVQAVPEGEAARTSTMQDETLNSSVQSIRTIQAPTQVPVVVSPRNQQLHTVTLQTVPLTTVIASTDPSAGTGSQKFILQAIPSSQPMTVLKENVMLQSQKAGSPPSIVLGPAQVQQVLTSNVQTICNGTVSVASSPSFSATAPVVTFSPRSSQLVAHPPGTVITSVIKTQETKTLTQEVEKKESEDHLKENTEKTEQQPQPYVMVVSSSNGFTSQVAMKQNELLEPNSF
Chain of ELF4 (Q99607 whole entry): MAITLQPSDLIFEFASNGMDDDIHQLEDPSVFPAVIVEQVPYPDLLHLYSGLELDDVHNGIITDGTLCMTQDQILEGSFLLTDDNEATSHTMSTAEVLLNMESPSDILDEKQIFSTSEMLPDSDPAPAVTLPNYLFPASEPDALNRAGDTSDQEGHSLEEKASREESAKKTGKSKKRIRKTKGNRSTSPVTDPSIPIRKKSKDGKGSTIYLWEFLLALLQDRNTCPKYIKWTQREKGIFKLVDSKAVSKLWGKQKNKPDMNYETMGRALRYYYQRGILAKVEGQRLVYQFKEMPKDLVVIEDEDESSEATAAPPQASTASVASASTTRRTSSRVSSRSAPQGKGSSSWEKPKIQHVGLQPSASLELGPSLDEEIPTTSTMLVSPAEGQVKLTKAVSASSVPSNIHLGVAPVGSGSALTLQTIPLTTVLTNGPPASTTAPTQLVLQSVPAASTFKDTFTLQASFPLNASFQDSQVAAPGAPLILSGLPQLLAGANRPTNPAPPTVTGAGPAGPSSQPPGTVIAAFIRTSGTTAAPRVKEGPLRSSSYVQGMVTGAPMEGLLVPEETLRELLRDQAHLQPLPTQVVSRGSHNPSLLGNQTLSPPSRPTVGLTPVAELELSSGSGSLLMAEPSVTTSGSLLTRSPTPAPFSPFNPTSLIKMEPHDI

On to TACCGA, for which the binding signal was 1.26 fold enrichment (6-mer frequency, TF over GST control) with FLI1; 1.1 fold enrichment (6-mer frequency, TF over GST control) with ELK1; 1.13 fold enrichment (6-mer frequency, TF over GST control) in the assay with GABPA; 1.07 fold enrichment (6-mer frequency, TF over GST control) with ERG; 1.17 fold enrichment (6-mer frequency, TF over GST control) with ELF1; 1.1 fold enrichment (6-mer frequency, TF over GST control) in the assay with EHF. The binding signal in the assay with SPI1 was 1.12 fold enrichment (6-mer frequency, TF over GST control); with SPIB, 1.16 fold enrichment (6-mer frequency, TF over GST control); in the assay with ELK3 it was 1.12 fold enrichment (6-mer frequency, TF over GST control); with FEV it was 1.11 fold enrichment (6-mer frequency, TF over GST control); with ETV5, 1.14 fold enrichment (6-mer frequency, TF over GST control); with HSF1, 1.21 fold enrichment (6-mer frequency, TF over GST control). The binding signal in the assay with SPIC is 1.2 fold enrichment (6-mer frequency, TF over GST control); in the assay with ELF4, 1.18 fold enrichment (6-mer frequency, TF over GST control); with ELK4, 1.12 fold enrichment (6-mer frequency, TF over GST control); with ETV2, 1.04 fold enrichment (6-mer frequency, TF over GST control); with ELF3, 1.3 fold enrichment (6-mer frequency, TF over GST control); with CRX, 1.33 fold enrichment (6-mer frequency, TF over GST control). Besides, in the assay with ETV1, the binding signal is 1.24 fold enrichment (6-mer frequency, TF over GST control).

(Values after publication PMC7862700, “An all-to-all approach to the identification of sequence-specific readers for epigenetic DNA modifications on cytosine”.)
